Broadly, the AC50 is the concentration giving half of the maximal activity seen.

Among the data in PubChem BioAssay AID2283112 (EPA ToxCast) are outcome and AC50 values, retold here.

Inconclusive results are not listed. Activity calls are given as the source filed them. How the source made its calls: active means hit-call score of the fitted dose curve at least 0.9, where 1 is the maximum; inconclusive means response in the unintended direction; inactive means score below 0.9.

rat CYP1A1, Cyp1a1 (gene 24296), sequence (P00185 whole entry, looked up): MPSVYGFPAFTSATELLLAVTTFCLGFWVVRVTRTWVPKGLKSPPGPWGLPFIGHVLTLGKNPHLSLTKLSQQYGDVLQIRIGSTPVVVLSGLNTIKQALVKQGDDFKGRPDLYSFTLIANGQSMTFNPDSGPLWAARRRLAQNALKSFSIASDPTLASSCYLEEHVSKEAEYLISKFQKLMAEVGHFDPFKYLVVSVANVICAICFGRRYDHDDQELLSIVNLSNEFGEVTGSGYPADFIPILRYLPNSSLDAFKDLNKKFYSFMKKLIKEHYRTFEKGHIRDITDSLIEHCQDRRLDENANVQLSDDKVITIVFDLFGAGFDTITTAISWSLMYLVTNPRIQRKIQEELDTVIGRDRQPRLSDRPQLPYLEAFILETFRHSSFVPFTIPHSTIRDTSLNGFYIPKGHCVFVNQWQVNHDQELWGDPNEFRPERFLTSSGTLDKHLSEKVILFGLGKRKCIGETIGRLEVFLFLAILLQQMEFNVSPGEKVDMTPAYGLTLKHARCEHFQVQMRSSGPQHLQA

The target of this assay is rat CYP1A1, Cyp1a1 (gene 24296) (UniProt P00185). The experiment in a line: NVS_ADME_rCYP1A1: NovaScreen (NVS) CYP450-related Enzyme Activity (ADME) Assay for rat CYP1A1. On the procedure:
NVS_ADME_rCYP1A1 is a biochemical, single-readout assay that uses extracted gene-proteins from baculovirus-insect cells in a cell-free assay. Measurements were taken 1 hour after chemical dosing in a 96-well plate.NVS_ADME_rCYP1A1 is one of one assay component(s) measured or calculated from the NVS_ADME_rCYP1A1 assay. It is designed to make measurements of enzyme activity, a form of enzyme reporter, as detected with fluorescence intensity signals by Fluorescence technology.Data from the assay component NVS_ADME_rCYP1A1 was analyzed into 1 assay endpoint. This assay endpoint, NVS_ADME_rCYP1A1, was analyzed in the positive analysis fitting direction relative to Acetonitrile as the negative control and baseline of activity. Using a type of enzyme reporter, loss-of-signal activity can be used to understand changes in the enzymatic activity as they relate to the gene Cyp1a1. Furthermore, this assay endpoint can be referred to as a primary readout, because this assay has produced multiple assay endpoints where this one serves a enzymatic activity function. To generalize the intended target to other relatable targets, this assay endpoint is annotated to the cyp intended target family, where the subfamily is xenobiotic metabolism.
Binding assays used specific radioligands (tritiated, iodinated) with non-radioactive competitive displacement ligands in agonist or antagonist protocols (as indicated) and various reference compounds and inhibitors to titrate specific binding to receptors and transporters. Most enzyme assays (CYPs, kinases, phosphatases, proteases, HDACs) used recombinant protein and specific substrates (fluorescence mostly, some colorimetric and radioactive) and inhibitors, followed by a biochemical separation of substrate and product. All assays for the biochemical HTS were initially run in duplicate at a single concentration (10 uM for CYP450 assays and 25 uM for all others). Assay-chemical combinations meeting a pre-defined threshold (e.g., 30% inhibition and other criteria defined below) were then run in singleton concentration-response format with maximum concentration of 20 uM for CYPs and 50 uM for all others. Each assay was run with positive and negative controls, and concurrent controls on every plate. The follow-up (secondary) screen tested active chemical-pairs in concentration series, as well as a few additional assays not tested in the primary screen, some selected negative inactives, and several cases re-run in the concentration series for confirmatory purposes.
Consider `COP(=S)(OC)Oc1ccc([N+](=O)[O-])c(C)c1`, for which the outcome was inactive.
The same measure, in the same setting: as for `COc1nc(C)nc(NC(=O)NS(=O)(=O)c2ccccc2Cl)n1`, the entry is “inactive”; as for `COP(=S)(OC)SCn1nnc2ccccc2c1=O`, “inactive”.
Same read-out and setting: next, `CCOP(=S)(OCC)SCn1c(=O)oc2cc(Cl)ccc21`: “inactive”; `CC[C@H](C)[C@H]1O[C@]2(C=C[C@@H]1C)C[C@@H]1C[C@@H](C/C=C(\C)[C@@H](O[C@H]3C[C@H](OC)[C@@H](O[C@H]4C[C@H](OC)[C@@H](O)[C@H](C)O4)[C@H](C)O3)[C@@H](C)/C=C/C=C3\CO[C@@H]4[C@H](O)C(C)=C[C@@H](C(=O)O1)[C@]34O)O2` (tested in a mixture with another compound): “inactive”.
As to `CC(C)(C)C(=O)C(Oc1ccc(Cl)cc1)n1cncn1` (stereo not given), the AC50 is 16.9 µM (active).
On to `COP(=S)(OC)Oc1ccc([N+](=O)[O-])cc1`, for which the compound was called inactive.
Still for that read-out and setting: as for `CC[C@H](C)[C@H]1O[C@]2(C=C[C@@H]1C)C[C@@H]1C[C@@H](C/C=C(\C)[C@@H](O[C@H]3C[C@H](OC)[C@@H](O[C@H]4C[C@H](OC)[C@@H](NC)[C@H](C)O4)[C@H](C)O3)[C@@H](C)/C=C/C=C3\CO[C@@H]4[C@H](O)C(C)=C[C@@H](C(=O)O1)[C@]34O)O2`, the entry is “inactive”.
On to `CCOP(=S)(OCC)Oc1ccc([N+](=O)[O-])cc1`, for which the AC50 is 7.95 µM (active).
On the same count and under the same terms, as for `CCCN(CCOc1c(Cl)cc(Cl)cc1Cl)C(=O)n1ccnc1`, the figure is 2.23 µM (active).
